The panel holds about 83,000 compounds, 20% with a hit somewhere; the sample as a whole holds those more often.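 Cell lines were cultured in 96-well plates, exposed to a single compound concentration, and assessed for percent growth 48 hours later.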 A number with no mark means an inactive call. Calls of active or inactive are those of the source. The calls were made as follows: active = growth percent below 10; inactive = the rest.
Assays:
Test in all cases: NCI-60 one-dose screen, 48 h (100 = growth as untreated, 0 = no growth, -100 = all killed)
Settings in all cases: 10 µM unless noted
DU-145 prostate = tested on: DU-145 prostate
K-562 leukemia = tested on: K-562 leukemia
MALME-3M melanoma = tested on: MALME-3M melanoma
MDA-MB-231 breast = tested on: MDA-MB-231 breast
RXF 393 renal = tested on: RXF 393 renal
SF-268 CNS = tested on: SF-268 CNS
SF-295 CNS = tested on: SF-295 CNS
SF-539 CNS = tested on: SF-539 CNS
UACC-257 melanoma = tested on: UACC-257 melanoma
M14 melanoma = tested on: M14 melanoma
HCT-15 colon = tested on: HCT-15 colon
HT29 colon = tested on: HT29 colon
SNB-75 CNS = tested on: SNB-75 CNS
SNB-19 CNS = tested on: SNB-19 CNS
U251 CNS = tested on: U251 CNS
PC-3 prostate = tested on: PC-3 prostate
SK-MEL-5 melanoma = tested on: SK-MEL-5 melanoma
UACC-62 melanoma = tested on: UACC-62 melanoma
LOX IMVI melanoma = tested on: LOX IMVI melanoma
SK-MEL-28 melanoma = tested on: SK-MEL-28 melanoma

SMILES	growth (DU-145 prostate)	growth (K-562 leukemia)	growth (MALME-3M melanoma)	growth (MDA-MB-231 breast)	growth (RXF 393 renal)	growth (SF-268 CNS)	growth (SF-295 CNS)	growth (SF-539 CNS)	growth (UACC-257 melanoma)	growth (M14 melanoma)	growth (HCT-15 colon)	growth (HT29 colon)	growth (SNB-75 CNS)	growth (SNB-19 CNS)	growth (U251 CNS)	growth (PC-3 prostate)	growth (SK-MEL-5 melanoma)	growth (UACC-62 melanoma)	growth (LOX IMVI melanoma)	growth (SK-MEL-28 melanoma)
C=C(C)C1CCC2(C)OC2C1 (stereo not given)	122%	135%	95.7%	102%	204%	115%	96.7%	103%	132%	108%	112%	109%	80.4%	110%	118%	109%	109%	103%	108%	127%
COc1ccc(-c2cc(-c3ccc(Cl)cc3)c(C#N)c(=O)n2CCCCCC(=O)Nc2ccccc2N)cc1	49.8%	15%	39%	55.6%	29.8%	75.9%	-19.5% (active)	60%	23.4%	-10.9% (active)	23.1%	14.8%	-6.08% (active)	70.7%	48.8%	39.5%	-79.7% (active)	4.17% (active)	-54.2% (active)	60.5%
COc1ccc(/C=C2\Oc3cc(OCCN4CCC(Cc5ccccc5)CC4)ccc3C2=O)cc1OC	82.5%	7.36% (active)	52.7%	53.5%	48%	79.8%	82.6%	83%	73.3%	30.2%	33.5%	21.7%	80.8%	92.6%	70.9%	78.1%	42.7%	74.4%	7.25% (active)	81.5%
CC[C@H](C)C(=O)O[C@H]1CCC=C2C=C[C@H](C)[C@H](CC[C@@H]3CC=CC(=O)O3)[C@H]21	88.7%	46.4%	92.5%	97.6%	96.6%	99.2%	115%	80.5%	77.8%	76.4%	85.7%	67.7%	68.9%	83.5%	88.1%	61.6%	77%	82.3%	53.3%	94.8%
O=C(Nc1ccc(OS(=O)(=O)c2ccc(F)cc2)cc1)c1ccc(Cl)cc1	107%	81.1%	96.9%	104%	109%	101%	105%	108%	100%	98%	89.9%	80.1%	114%	99.4%	100%	91.8%	90.8%	96%	98.7%	107%
Nc1cc2c(cc1Br)-c1cc(Cl)ccc1C2=O	107%	93.2%	107%	79.8%	101%	90.6%	106%	99.2%	103%	105%	102%	102%	96.8%	104%	98.1%	95.2%	90.9%	96.3%	102%	106%
CCOC(=O)c1cn2ncnc(Oc3ccc(NC(=O)NCCN4CCOCC4)c(Cl)c3)c2c1C	109%	98.3%	91.5%	100%	94.2%	94.9%	98.4%	95.6%	95.8%	91.3%	96.3%	104%	76.8%	95.1%	98.4%	91.2%	98.5%	97.6%	99.7%	97.1%
N[C@@H](Cc1ccccc1)[C@@H](O)C(=O)NCc1ccc(F)cc1	110%	97%	107%	100%	118%	95.7%	95.5%	105%	107%	101%	103%	110%	90.1%	97.6%	104%	106%	102%	94.5%	105%	108%
